Laboratory results published in PubChem BioAssay (NCI).
The panel holds about 79,000 compounds, 15% with a hit somewhere; the sample as a whole holds those more often. Unmarked numbers belong to inactive results. Active and inactive are the calls of the source. Cut-off read from the data, not from the text of the source: active = growth inhibition above about 70%; inactive = the rest.

What was measured:
[1] = NCI Yeast Anticancer Drug Screen. Data for the rad50 strain (AID 155);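 note: 0% = growth of vehicle-only cultures of the same strain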; conditions: S. cerevisiae rad50 strain growth inhibition, active compounds read high
Summary of the method: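 DNA repair mutant yeast, compound exposure, growth read-out; inhibition is taken relative to vehicle.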

[2] = NCI Yeast Anticancer Drug Screen. Data for the mec2-1 strain (AID 157); conditions: S. cerevisiae mec2-1 strain, active compounds read high
Summary of the method: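 Readout is yeast growth inhibition, normalised to vehicle-treated controls, in the mec2-1 strain exposed to compound.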

[3] = NCI Yeast Anticancer Drug Screen. Data for the sgs1 mgt1 strain (AID 161);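 note: 0% = growth of cultures given vehicle only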; conditions: S. cerevisiae sgs1 mgt1 strain, active compounds read high
Summary of the method: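 Yeast cells carrying a defined DNA-repair defect were exposed to test compounds. Growth inhibition was measured relative to vehicle-treated controls.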

[4] = NCI Yeast Anticancer Drug Screen. Data for the cln2 rad14 strain (AID 165);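 note: 0% = growth equal to vehicle treated cultures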; conditions: S. cerevisiae cln2 rad14 strain, active compounds read high
Summary of the method: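 Relative to vehicle controls, growth inhibition of compound-treated cln2 rad14 yeast was recorded.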

[5] = NCI Yeast Anticancer Drug Screen. Data for the bub3 strain (AID 167); conditions: S. cerevisiae bub3 mutant strain, active compounds read high
Summary of the method: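 In this screen, a yeast mutant lacking normal mitotic checkpoint function is challenged with compound. Relative growth versus vehicle gives the inhibition value.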

[6] = NCI Yeast Anticancer Drug Screen. Data for the mlh1 rad18 strain (AID 175); conditions: S. cerevisiae mlh1 rad18 strain growth inhibition, active compounds read high
Summary of the method: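 Test agents were incubated with a yeast strain of defined genotype (DNA damage repair defect). Inhibition of growth was derived by comparison with vehicle-exposed cultures.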

[7] = at 5.0 µM (retest, dose inferred, filed as 0.5)
[8] = at 50.0 µM (retest, dose inferred, filed as 5.0)

| Compound | growth inhibition [1, 7] | growth inhibition [1, 8] | growth inhibition ([1]; at 50.0 µM) | growth inhibition [2, 7] | growth inhibition [2, 8] | growth inhibition ([2]; at 50.0 µM) | growth inhibition [3, 7] | growth inhibition [3, 8] | growth inhibition ([3]; at 50.0 µM) | growth inhibition [4, 7] | growth inhibition [4, 8] | growth inhibition ([4]; at 50.0 µM) | growth inhibition [5, 7] | growth inhibition [5, 8] | growth inhibition ([5]; at 50.0 µM) | growth inhibition [6, 7] | growth inhibition [6, 8] | growth inhibition ([6]; at 50.0 µM) |
| --- | --- | --- | --- | --- | --- | --- | --- | --- | --- | --- | --- | --- | --- | --- | --- | --- | --- | --- |
| O=[N+]([O-])/C(Cl)=C(\Nc1ccccc1)C(Cl)=C(Cl)Cl | 55% | 99% (active) | 88.2% (active) | 82% (active) | 99% (active) | 92.2% (active) | 73% (active) | 99% (active) | 88.8% (active) | 64% | 99% (active) | 90.9% (active) | 76% (active) | 99% (active) | 90.4% (active) | 83% (active) | 99% (active) | 85.1% (active) |
| O=C(C[n+]1ccccc1Cl)c1ccc(Oc2ccc(C(=O)C[n+]3ccccc3Cl)cc2)cc1 | -34% | 0% | 90.6% (active) | -5% | -18% | 83.2% (active) | -11% | -11% | 30.5% | -14% | -15% | 91.9% (active) | -40% | -28% | 89% (active) | -33% | -48% | 80.7% (active) |
| Cc1cc([N+](=O)[O-])c2nnnn2c1 | 5% | 59% | -1.75% | 2% | 28% | 1.4% | 0% | 31% | -15.2% | -1% | 4% | -9.75% | -1% | 28% | 22.4% | 7% | 65% | 34% |
| COc1ccc(/C=C2\Sc3scc(-c4ccc([N+](=O)[O-])cc4)[n+]3C2=O)cc1OC | 3% | 4% | 39.3% | -6% | 20% | 55% | -3% | 11% | 66% | 0% | -4% | 28.6% | 9% | 16% | 83% (active) | 3% | 12% | 65.8% |
| CCOC(=O)c1c(NC(=O)CBr)sc(C)c1C | 8% | 48% | 21.2% | -3% | 64% | 7.8% | 10% | 74% (active) | 32.9% | 0% | 18% | -28.4% | 5% | 65% | 38.1% | 7% | 69% | 21.8% |
| CC(C)C(=O)/C=C/c1c(Cl)cccc1Cl | 22% | 26% | 26.6% | 14% | 22% | 41.9% | 11% | 20% | 48.4% | 16% | 28% | 46% | 22% | 18% | 54.9% | 19% | 21% | 43.6% |
| O=C1C(c2ccccc2)=[N+]([O-])c2cc([N+](=O)[O-])c(/C(Cl)=C/c3ccccc3)cc21 | 4% | 8% | 54.8% | 5% | 33% | 94.5% (active) | 6% | 16% | 71.5% (active) | 11% | 9% | 39.2% | 7% | 7% | 97.9% (active) | 3% | 3% | 96.2% (active) |
| O=C(O)c1ccccc1-c1c2cc(I)c(=O)c(I)c-2oc2c(I)c(O)c(I)cc12 | 20% | 98% (active) | 98.9% (active) | 15% | 99% (active) | 99.5% (active) | 12% | 97% (active) | 99.2% (active) | 5% | 98% (active) | 99% (active) | 2% | 98% (active) | 98.9% (active) | 34% | 99% (active) | 98.8% (active) |
| O=c1[nH]c2c([N+](=O)[O-])cc(Cl)cc2nc1/C=C(\O)c1ccc(F)cc1 | 12% | 64% | 71.1% (active) | -6% | 23% | 42.8% | 3% | 54% | 73.4% (active) | 5% | 42% | 42.2% | 2% | 41% | 43.5% | -3% | 65% | 87.3% (active) |
| Cc1ccc(NC(=O)CSC(N)=O)cc1C | 4% | 22% | 81.5% (active) | 1% | 40% | 70.1% (active) | 1% | 30% | 87.3% (active) | 1% | 9% | 58.5% | 5% | 69% | 86.2% (active) | 8% | 20% | 72% (active) |
| CCN(CC)CCOc1ccc(C=C2c3ccccc3-c3ccccc32)cc1 | 98% (active) | 99% (active) | 99.2% (active) | 99% (active) | 99% (active) | 99.2% (active) | 99% (active) | 99% (active) | 99.3% (active) | 99% (active) | 99% (active) | 99.1% (active) | 99% (active) | 99% (active) | 99.2% (active) | 98% (active) | 99% (active) | 98.9% (active) |
| O=C(c1ccccc1)N1CCN(c2cccc(Cl)c2)CC1 | 0% | 2% | 29.2% | 0% | 2% | 0.45% | -2% | 8% | 12.7% | -1% | 10% | -26.1% | 9% | 93% (active) | 77.4% (active) | 1% | 12% | 16.3% |
| CN(C)NC(=S)C(F)(F)F | -1% | 87% (active) | 95.5% (active) | 1% | 79% (active) | 56.7% | 0% | 84% (active) | 97.8% (active) | -4% | 85% (active) | 44% | 0% | 85% (active) | 37.6% | -2% | 79% (active) | 77% (active) |
| COc1ccc(C(O)(c2ccccc2)c2ccccc2)cc1 | -5% | 98% (active) | 99.1% (active) | -4% | 99% (active) | 99% (active) | -3% | 99% (active) | 99.2% (active) | -5% | 92% (active) | 93.9% (active) | 3% | 87% (active) | 99.5% (active) | -6% | 98% (active) | 98.7% (active) |
| O=S(=O)(C#Cc1ccccc1)c1ccccc1 | 12% | 98% (active) | 99.4% (active) | -11% | 99% (active) | 99.5% (active) | 24% | 99% (active) | 99.4% (active) | 7% | 99% (active) | 99.2% (active) | 3% | 98% (active) | 99.1% (active) | 16% | 99% (active) | 99% (active) |
| CCCOCCC#N | 8% | -2% | -11.6% | 5% | 0% | 7.45% | -6% | 1% | -8.1% | 5% | -2% | 40.9% | 7% | 13% | -1.65% | 7% | -1% | -17.9% |
| CCCC(C)OC(=O)Nc1cccc(Cl)c1 (configuration not stated) | -15% | 3% | 98.4% (active) | -4% | -7% | 98.2% (active) | -2% | -10% | 98.9% (active) | -29% | -1% | 97.9% (active) | -21% | 1% | 97.5% (active) | -20% | 16% | 97.6% (active) |
| Nc1ccc(C(=O)NN2C(=O)C(Cl)C2c2cc(Br)cc(Br)c2O)cc1 (configuration not stated) | -3% | 64% | 96.2% (active) | -12% | 80% (active) | 94.2% (active) | -3% | 91% (active) | 93.7% (active) | -20% | 76% (active) | 89% (active) | 10% | 54% | 98.2% (active) | 5% | 85% (active) | 94.7% (active) |
| Nc1[nH]cnc(=S)c1NC=O | -1% | -4% | 13.9% | -1% | -5% | 2.8% | -2% | -5% | 35% | -4% | -5% | 0.4% | 0% | -3% | 42.3% | -3% | -3% | -1.9% |
